Among all 1,200 compounds or so, about 290 (24%) were called active. Not shown: some 3% with an inconclusive outcome. Only a sample is shown. Entries with a potency or affinity are not part of this list. Values without a mark were called inactive.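 The calls were made as follows: active = compounds lowering cell viability signal with fitted half-maximal concentration at most ten times their highest tested concentration; inconclusive = flat fit with 30 to 70% signal loss, or poor fit; inactive = the rest.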

The nature of this assay: HEK293T cell viability reduction, dose response, cytotoxicity control for LMP1 NF-kB inhibitor project, CellTiter-Glo luminescence, cherry-picks (AID 504861). To be noted: CellTiter-Glo ATP luminescence, 48 h; series mostly up to 26 µM; activity change, negative = cytotoxicity: at the top concentration.
`COc1ccc(NC(=O)N(CCN2CCCC2)Cc2cc3cc(OC)c(OC)cc3[nH]c2=O)cc1`: the “activity change, negative = cytotoxicity” value is 12%.
On to `CC(C)CC1C(=O)N(Cc2cn(CC3CCCCC3)nn2)CCS(=O)(=O)N1Cc1ccc(-c2ccc(F)nc2)cc1` (centres undefined), for which the “activity change, negative = cytotoxicity” value was -1.62%.
The figure for `Cc1ccc(C(=O)Nc2ccc3ncccc3c2)cc1` is -1.4%.
Under `O=C(Nc1ccccn1)NC1CCCCC1` stands -6.08%.
Under `CCC(C)N1C(=O)CCC1C(=O)N1CCN(c2ccc(F)cc2)CC1` (centres undefined) stands 7.52%; under `c1cncc(CNc2ncnc3ccc(-c4ccoc4)cc23)c1`, 3.52%.
Regarding `O=c1cc(-c2ccccc2)[nH]c2ccc(F)cc12`, the “activity change, negative = cytotoxicity” value is 11.4%.
Under `CCOc1ccc(OCc2cccc(C(=O)N3CCCC3)c2)cc1` stands -4.95%; under `COc1ccc(-c2ccc3c(c2)S(=O)(=O)c2cccc(C(=O)NCc4cc(C)oc4C(F)(F)F)c2C3=O)cc1OC`, 0.555%; under `COCCCNC(=O)CN1C(=O)COc2ccc(S(=O)(=O)N3CCOCC3)cc21`, 5.96%.
Under `CN1CCc2cccc3c2C1Cc1ccc(O)c(O)c1-3` (centres undefined) stands 3.34%; under `CSc1ccccc1NC(=O)CN1CCCCC1C` (centres undefined), 4.27%; under `COc1ccc2cc(-c3cc(C(=O)OCC(=O)Nc4c(C)n(C)n(-c5ccccc5)c4=O)c4ccccc4n3)ccc2c1`, 2.98%.
Take `CCc1ccc(/C=C/C(=O)C2C(=O)c3ccccc3C2=O)cc1`: the “activity change, negative = cytotoxicity” value was 9.63%.
Under `N#CCCn1cc(C(=O)Nc2ccccn2)c(-c2ccccc2)n1` stands 9.63%; under `CC1=NN(C(N)=S)C(=O)C1N=Nc1cccc(C(=O)O)c1` (centres undefined), 0.78%; under `C[C@@]12C(=O)N(Cc3ccccc3)CC(=O)N1[C@H](/C=C/c1ccccc1)[C@@H]1C(=O)N(c3ccccc3)C(=O)[C@@H]12`, 5.94%.
The figure for `COc1cc(OC)cc(C(=O)N[C@H](C(=O)OCC(=O)c2ccc(C)c([N+](=O)[O-])c2)C(C)C)c1` is 5.81%; for `Clc1ccc(-n2ncc3c(N4CCCC4)ncnc32)cc1` it is 1.84%.
The figure for `COc1cc(CC(=O)N(c2ccccc2)c2nc(C)cs2)cc(OC)c1OC` is 2.07%; for `Cc1nc2sc(-c3ccccc3)cc2c(=O)n1N` it is -3.13%.
For the compound `COCCN1CSC(=S)N(Cc2ccco2)C1`, the “activity change, negative = cytotoxicity” value was 1.64%.
For the compound `O=C(Nc1ccc(Cl)cc1)Nc1nnc(CSCc2ccc(Cl)cc2)s1`, the “activity change, negative = cytotoxicity” value was -4.04%.
Under `COc1cc(NCCCCCCN)c2ncccc2c1OC` stands -2.14%.
Under `COc1cccc(/C=N\NC(=O)c2ccc(C)nc2)c1` stands 0.683%.
`O=C(C=C1SCCS1)/C=C/c1ccco1`: the “activity change, negative = cytotoxicity” value is -0.337%.
Consider `COc1cccc(C(=O)CC(=O)C(=O)Nc2ccc(C)cc2Cl)c1`, for which the “activity change, negative = cytotoxicity” value was 13.5%.
Consider `CCSC1=C(C#N)C(c2ccc(C)o2)CC(=O)N1` (centres undefined), for which the “activity change, negative = cytotoxicity” value is 7.27%.
The figure for `Cc1cc(=O)[nH]c(N/N=C/c2ccc(C)o2)n1` is 5.2%; for `CCOc1ccc(/C=N/Nc2cc(N3CCOCC3)ncn2)c(O)c1` it is 9.16%; for `Cc1cc(N=Cc2c(O)ccc3cc(Br)ccc23)no1` it is 16.6%.
Under `CCCC(=O)NCCCc1nc2ccccc2[nH]1` stands 6.88%; under `COc1ccc(NC(=O)c2cc3ccccc3oc2=O)cc1`, 4.4%.
The figure for `O=C1c2ccccc2C(Nc2cccnc2)N1Cc1ccccc1` (centres undefined) is 4.75%; for `C[C@H](CO)N1C[C@H](C)[C@@H](CN(C)C(=O)NC2CCCCC2)Oc2c(NS(=O)(=O)c3cn(C)cn3)cccc2C1=O` it is 10.7%.
Turning to `COc1ccc(C(c2sc3nc(C)nn3c2O)N2CCC(C(N)=O)CC2)cc1OC` (centres undefined), the “activity change, negative = cytotoxicity” value was 4.88%.
The figure for `CCCN(CCC)c1ncnc2nc[nH]c12` is -15%; for `Cc1ccc(-n2nc(C(=O)NCc3ccc(C)o3)c3c4ccccc4n(C)c3c2=O)cc1` it is 1.07%; for `Cc1ccc(-c2nnn(CC(=O)N(Cc3ccco3)C(C(=O)NC(C)(C)C)c3ccncc3)n2)o1` (centres undefined) it is 6.77%.
As for `CCC(C)n1ncn(-c2ccc(N3CCN(c4ccc(OCC5COC(Cn6cncn6)(c6ccc(Cl)cc6Cl)O5)cc4)CC3)cc2)c1=O` (centres undefined), the “activity change, negative = cytotoxicity” value is 5.74%.
The figure for `CC(=C/c1ccccc1)/C=N/n1c(-c2ccncc2)n[nH]c1=S` is 2.82%; for `CCCc1c(C(=O)N/N=C(\C)c2ccccn2)nnn1-c1nonc1N` it is -2.76%.
As to `Cc1ccnc(NC(=O)c2cccc(NC(=O)c3ccc(Cl)c(Cl)c3)c2)c1`, the “activity change, negative = cytotoxicity” value is 1.38%.
With `N/C(=N\OC(=O)c1cccc(Br)c1)c1ccccn1`, the “activity change, negative = cytotoxicity” value was 1.86%.
The figure for `O=C(O)c1ccc(C=NN=C2c3ccccc3-c3ccccc32)cc1` is -3.57%.
As to `Cc1ccc(CCNC(=O)CCc2nc3ccccc3[nH]2)cc1`, the “activity change, negative = cytotoxicity” value is 11.4%.
As to `CCn1c2ccccc2c2cc(/C=N/n3c(-c4cc(C)[nH]n4)n[nH]c3=S)ccc21`, the “activity change, negative = cytotoxicity” value was 28%.
Take `O=C(O)c1cn2c3c(ccc(Cl)c3c1=O)OCC2`: the “activity change, negative = cytotoxicity” value is -3.22%.
Under `S=c1[nH]nc(C2CCCCC2)n1/N=C/c1ccncc1` stands -1.04%; under `CCN(CC)S(=O)(=O)c1ccc(N=NC2=C(O)CCCC2=O)cc1`, -0.271%.
For the compound `CCN(CC)S(=O)(=O)c1ccc(N/N=C/c2ccc(O)cc2O)nc1`, the “activity change, negative = cytotoxicity” value was 6.74%.
The figure for `COC(=O)C1=NNC(C(=O)OC)C1c1ccccc1` (centres undefined) is 13.5%; for `COCCCNCC1C(Oc2ccc(Cl)cc2)C(=O)N1c1ccccc1C` (centres undefined) it is -10%.
The figure for `COc1ccc(C(=O)Nc2cc(C)c(NC(=O)c3ccccc3OC)cn2)cc1` is -4.03%.

The values above are taken from PubChem BioAssay AID504861 (Broad Institute, 2011).
